The source of these data is PubChem BioAssay (NCATS).

Several values for one entry are separate records, joined by “and”; a condition that tells them apart may be missing. Equal values may be shown once. Inconclusive results are not listed. A call without a number means that no potency is given here. Activity calls are given as the source filed them. Calls come from the whole dose curve; as a rule, active = well fitted cell-killing curve with a large enough effect; inconclusive = small, poorly fitted or top-dose-only effect, or effect the other way; inactive = flat fitted curve, though single readings scatter. Non-standard residues stand in square brackets, D forms with d. Residues, ends and D or L forms follow the SMILES beside them. *: point of attachment. Sta = CC(C)C[C@H](N)[C@@H](O)CC(=O)O; Isovaleryl = CC(C)CC(=O)*
Potency is the fitted concentration of half-maximal effect.

The test system of this test is Tov-21-G. In words: Primary qHTS to identify gynecologic anti-cancer compounds using libraries of approved drugs and bioactive compounds (AID 1345084). Note: nearly all actives have a fitted effect of over 55% in size. The conditions noted are these: Gynecologic cancer cell panel viability, ATPlite luminescence, 48 h; series mostly up to 57.5 µM. The procedure, abridged: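 Five-point cytotoxicity, 48 h drug exposure at 37 C, 5% CO2, on cells seeded 16 h beforehand. ATP content read by ATPlite luminescence.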
For orientation: qHTS replaces the single test concentration by a dilution series.
With `CS(=O)(=O)OCCCCOS(C)(=O)=O`, the Potency result was “inactive”. In the case of `CC(C)c1ccc2oc3nc(N)c(C(=O)O)cc3c(=O)c2c1`, the Potency was 5.01 µM (active). Turning to `c1ccc2[nH]c(-c3cscn3)nc2c1`, the Potency result was “inactive”. Regarding `CN(C)C(=O)COC(=O)Cc1ccc(OC(=O)c2ccc(N=C(N)N)cc2)cc1`, the Potency entry was “inactive”.

Turning to `Cc1cc2c(s1)Nc1ccccc1N=C2N1CCN(C)CC1`, the Potency result was “inactive”. For the compound `CC1=C(C)C(=O)C(C(CCCCCC(=O)O)c2ccccc2)=C(C)C1=O` (stereo unspecified), the Potency result is “inactive”.

`NNc1nncc2ccccc12`: the Potency result was “inactive”. As for `CC(S)C(=O)NCC(=O)O` (stereo unspecified), the Potency entry is “inactive”. Next, `Cc1c(C(=O)NN2CCCCC2)nn(-c2ccc(Cl)cc2Cl)c1-c1ccc(Cl)cc1`: “inactive”; `CCCc1cc(=O)[nH]c(=S)[nH]1`: “inactive”; `Clc1ccc(C(Cn2ccnc2)OCc2ccc(Sc3ccccc3)cc2)c(Cl)c1` (stereo unspecified): “inactive”. For `COCCCOc1ccnc(CS(=O)c2nc3ccccc3[nH]2)c1C` (stereo unspecified), the Potency entry was “inactive”. Next, `CC1(C)CCC(C)(C)c2cc(NC(=O)c3ccc(C(=O)O)cc3)ccc21`: “inactive”; `COc1ccccc1N1CCN(CCN(C(=O)C2CCCCC2)c2ccccn2)CC1`: “inactive”. Next, `Cc1c(OCC(F)(F)F)ccnc1CS(=O)c1nc2ccccc2[nH]1` (stereo unspecified): “inactive”; `COc1cc2c(N3CCN(C(=O)Nc4ccc(OC(C)C)cc4)CC3)ncnc2cc1OCCCN1CCCCC1`: “inactive”.

With `CC(C)CC(=O)N[C@H](C(=O)N[C@H](C(=O)N[C@@H](CC(C)C)[C@@H](O)CC(=O)N[C@@H](C)C(=O)N[C@@H](CC(C)C)[C@@H](O)CC(=O)O)C(C)C)C(C)C` (Isovaleryl-VV[Sta]A[Sta]-OH), the Potency result is “inactive”. Next, `Clc1ccc(C(Cn2ccnc2)OCc2ccsc2Cl)c(Cl)c1` (stereo unspecified): “inactive”; `N=C(N)c1ccc2cc(OC(=O)c3ccc(N=C(N)N)cc3)ccc2c1`: “inactive”. For the compound `CCOC(=O)c1c(C)n(C)c2ccc(O)cc12`, the Potency result is “inactive”. Next, `CN(C)C(=O)[C@H](O)[C@H](Cc1ccccc1)NC(=O)c1cc2cc(Cl)ccc2[nH]1`: “inactive”. Next, `Cc1ccc(C(=O)c2cc(O)c(O)c([N+](=O)[O-])c2)cc1`: “inactive”; `O=C(O)c1cccc(-c2noc(-c3ccccc3F)n2)c1`: 5.01 µM (active) and 8.91 µM (active); `CCC1=C(C)CN(C(=O)NCCc2ccc(S(=O)(=O)NC(=O)NC3CCC(C)CC3)cc2)C1=O` (stereo unspecified): “inactive”. Consider `CC(=O)Nc1ccc(O)cc1`, for which the Potency entry was “inactive”. In the case of `OC(CN1CCN(c2cccc(Cl)c2)CC1)C(c1ccccc1)c1ccccc1` (stereo unspecified), the Potency result is “inactive”.

In the case of `Cc1cc(=O)c2c(O)c3c(O)cc(=O)c4c3c3c(cc(O)c1c23)C(C)(C)C=4O`, the Potency was 3.16 µM (active). The result for `COc1cc(C(C)=O)ccc1OCCCN1CCC(c2noc3cc(F)ccc23)CC1` reads “inactive”. As to `COc1cc2nc(N3CCN(C(=O)C4CCCO4)CC3)nc(N)c2cc1OC` (stereo unspecified), the Potency result was “inactive”. The result for `Cc1ncc([N+](=O)[O-])n1CC(C)O` (stereo unspecified) reads “inactive”. As to `O=C(O)CCNC(=O)c1ccc(N=Nc2ccc(O)c(C(=O)O)c2)cc1`, the Potency result was “inactive”.
